Reference: PubChem BioAssay AID1159580 (chemical genetic matrix, 2015)
Hit rate of the full screen: of about 5,500 compounds, about 2,000 (36%) were called active. About 18% were inconclusive and are not listed. Rule as the data show it: active = normalized growth mostly below about 0.91 (no sharp cut-off); inconclusive = no clear call, values can overlap the other calls; inactive = mostly above about 0.92. This is one part of the list.

Assay: chemical genetic growth profiling, strain panel (AID 1159580);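 also: tested at 20 µM; growth read once vehicle control cultures reached saturation at 30 °C; 1 = growth at the plate median or of vehicle wells; lower values mean less growth of the strain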
Conditions: growth OD
[1] = S. cerevisiae deletion strains, locus YDL101C, strain DUN1, active compounds read low
[2] = S. cerevisiae deletion strains, locus YHR030C, strain SLT2, active compounds read low

Measured: normalized growth

CN(C(=O)N(C)c1ccc(Cl)cc1C(=O)c1ccccc1Cl)c1ccc(Cl)cc1C(=O)c1ccccc1Cl
inactive: S. cerevisiae deletion strains, locus YHR205W, strain SCH9, active compounds read low 0.716 | S. cerevisiae deletion strains, locus YJL128C, strain PBS2, active compounds read low 0.867 | S. cerevisiae deletion strains, locus YPR111W, strain DBF20, active compounds read low 0.874
active: S. cerevisiae deletion strains, locus YAR019C, strain CDC15, active compounds read low 0.84 | S. cerevisiae deletion strains, locus YBL105C, strain PKC1, active compounds read low 0.85 | S. cerevisiae deletion strains, locus YBR135W, strain CKS1, active compounds read low 0.85 | S. cerevisiae deletion strains, locus YBR136W, strain MEC1, active compounds read low 0.832 | S. cerevisiae deletion strains, locus YBR160W, strain CDC28, active compounds read low 0.853 | S. cerevisiae deletion strains, locus YDL017W, strain CDC7, active compounds read low 0.851 | S. cerevisiae deletion strains, locus YDL028C, strain MPS1, active compounds read low 0.835 | [1] 0.847 | S. cerevisiae deletion strains, locus YDL108W, strain KIN28, active compounds read low 0.831 | S. cerevisiae deletion strains, locus YDL132W, strain cdc53, active compounds read low 0.853 | S. cerevisiae deletion strains, locus YDL214C, strain PRR2, active compounds read low 0.471 | S. cerevisiae deletion strains, locus YDR052C, strain DBF4, active compounds read low 0.855 | S. cerevisiae deletion strains, locus YDR054C, strain cdc34, active compounds read low 0.805 | S. cerevisiae deletion strains, locus YDR226W, strain ADK1, active compounds read low 0.86 | S. cerevisiae deletion strains, locus YDR477W, strain SNF1, active compounds read low 0.467 | S. cerevisiae deletion strains, locus YER123W, strain YCK3, active compounds read low 0.388 | S. cerevisiae deletion strains, locus YER133W, strain GLC7, active compounds read low 0.447 | S. cerevisiae deletion strains, locus YFL009W, strain cdc4, active compounds read low 0.848 | S. cerevisiae deletion strains, locus YFL029C, strain CAK1, active compounds read low 0.828 | S. cerevisiae deletion strains, locus YFR003C, strain YPI1, active compounds read low 0.85 | S. cerevisiae deletion strains, locus YFR019W, strain FAB1, active compounds read low 0.577 | S. cerevisiae deletion strains, locus YFR028C, strain CDC14, active compounds read low 0.841 | S. cerevisiae deletion strains, locus YGR040W, strain KSS1, active compounds read low 0.462 | S. cerevisiae deletion strains, locus YGR052W, strain FMP48, active compounds read low 0.46 | S. cerevisiae deletion strains, locus YGR092W, strain DBF2, active compounds read low 0.242 | [2] 0.49 | S. cerevisiae deletion strains, locus YHR079C, strain IRE1, active compounds read low 0.463 | S. cerevisiae deletion strains, locus YHR082C, strain KSP1, active compounds read low 0.492 | S. cerevisiae deletion strains, locus YIL147C, strain SLN1, active compounds read low 0.826 | S. cerevisiae deletion strains, locus YJL095W, strain BCK1, active compounds read low 0.417 | S. cerevisiae deletion strains, locus YJL157C, strain FAR1, active compounds read low 0.51 | S. cerevisiae deletion strains, locus YJR016C, strain ILV3, active compounds read low 0.883 | S. cerevisiae deletion strains, locus YJR066W, strain TOR1 (second series), active compounds read low 0.518 | S. cerevisiae deletion strains, locus YJR066W, strain TOR1, active compounds read low 0.381 | S. cerevisiae deletion strains, locus YKL048C, strain ELM1, active compounds read low 0.605 | S. cerevisiae deletion strains, locus YKL067W, strain YNK1, active compounds read low 0.525 | S. cerevisiae deletion strains, locus YKL101W, strain HSL1, active compounds read low 0.524 | S. cerevisiae deletion strains, locus YKL193C, strain SDS22, active compounds read low 0.832 | S. cerevisiae deletion strains, locus YKL203C, strain TOR2, active compounds read low 0.457 | S. cerevisiae deletion strains, locus YLR113W, strain HOG1, active compounds read low 0.447 | S. cerevisiae deletion strains, locus YLR133W, strain CKI1, active compounds read low 0.582 | S. cerevisiae deletion strains, locus YLR403W, strain SFP1, active compounds read low 0.592 | S. cerevisiae deletion strains, locus YML070W, strain DAK1, active compounds read low 0.446 | S. cerevisiae deletion strains, locus YMR001C, strain CDC5, active compounds read low 0.838 | S. cerevisiae deletion strains, locus YMR205C, strain PFK2 (second series), active compounds read low 0.549 | S. cerevisiae deletion strains, locus YMR277W, strain FCP1, active compounds read low 0.825 | S. cerevisiae deletion strains, locus YNL006W, strain LST8, active compounds read low 0.855 | S. cerevisiae deletion strains, locus YNL020C, strain ARK1, active compounds read low 0.527 | S. cerevisiae deletion strains, locus YNL161W, strain CBK1, active compounds read low 0.852 | S. cerevisiae deletion strains, locus YNL183C, strain NPR1, active compounds read low 0.412 | S. cerevisiae deletion strains, locus YNL207W, strain RIO2, active compounds read low 0.825 | S. cerevisiae deletion strains, locus YNL222W, strain SSU72, active compounds read low 0.846 | S. cerevisiae deletion strains, locus YNL307C, strain MCK1 (second series), active compounds read low 0.412 | S. cerevisiae deletion strains, locus YOL078W, strain AVO1, active compounds read low 0.845 | S. cerevisiae deletion strains, locus YOL136C, strain PFK27, active compounds read low 0.51 | S. cerevisiae deletion strains, locus YOR061W, strain CKA2, active compounds read low 0.477 | S. cerevisiae deletion strains, locus YOR119C, strain RIO1, active compounds read low 0.483 | S. cerevisiae deletion strains, locus YOR231W, strain MKK1, active compounds read low 0.455 | S. cerevisiae deletion strains, locus YOR329C, strain SCD5, active compounds read low 0.846 | S. cerevisiae deletion strains, locus YPL031C, strain PHO85, active compounds read low 0.441 | S. cerevisiae deletion strains, locus YPL153C, strain RAD53, active compounds read low 0.369 | S. cerevisiae deletion strains, locus YPL204W, strain HRR25, active compounds read low 0.487 | S. cerevisiae deletion strains, locus YPL209C, strain IPL1, active compounds read low 0.855 | S. cerevisiae deletion strains, locus YPL256C, strain CLN2, active compounds read low 0.508 | S. cerevisiae deletion strains, locus YPR025C, strain CCL1, active compounds read low 0.856 | S. cerevisiae deletion strains, locus YPR106W, strain ISR1, active compounds read low 0.868 | S. cerevisiae deletion strains, strain NNK1, active compounds read low 0.855 | S. cerevisiae deletion strains, strain TSCII, active compounds read low 0.818

COC(=O)c1ccc(Cl)cc1N(Cc1ccccc1)S(C)(=O)=O
inactive: S. cerevisiae deletion strains, locus YAL013W, strain DEP1, active compounds read low 1.01 | S. cerevisiae deletion strains, locus YBR229C, strain ROT2, active compounds read low 1.02 | [1] 0.998 | S. cerevisiae deletion strains, locus YDL134C, strain PPH21, active compounds read low 1 | S. cerevisiae deletion strains, locus YDR150W, strain NUM1, active compounds read low 0.934 | S. cerevisiae deletion strains, locus YEL061C, strain CIN8, active compounds read low 1 | S. cerevisiae deletion strains, locus YGR078C, strain PAC10, active compounds read low 0.992 | S. cerevisiae deletion strains, locus YGR229C, strain SMI1, active compounds read low 0.999 | [2] 1.11 | S. cerevisiae deletion strains, locus YHR087W, strain rtc3, active compounds read low 1 | S. cerevisiae deletion strains, locus YJL187C, strain SWE1, active compounds read low 1 | S. cerevisiae deletion strains, locus YJR075W, strain HOC1, active compounds read low 0.968 | S. cerevisiae deletion strains, locus YLR039C, strain RIC1, active compounds read low 1.03 | S. cerevisiae deletion strains, locus YLR058C, strain SHM2 (second series), active compounds read low 1.01 | S. cerevisiae deletion strains, locus YLR085C, strain ARP6, active compounds read low 1.05 | S. cerevisiae deletion strains, locus YLR262C, strain YPT6, active compounds read low 1 | S. cerevisiae deletion strains, locus YML094W, strain GIM5, active compounds read low 1.02 | S. cerevisiae deletion strains, locus YMR219W, strain ESC1, active compounds read low 1 | S. cerevisiae deletion strains, locus YMR263W, strain SAP30, active compounds read low 0.929 | S. cerevisiae deletion strains, locus YNL128W, strain TEP1, active compounds read low 1.02 | S. cerevisiae deletion strains, locus YNL153C, strain GIM3, active compounds read low 1 | S. cerevisiae deletion strains, locus YNL298W, strain CLA4 (second series), active compounds read low 1.04 | S. cerevisiae deletion strains, locus YNL322C, strain KRE1, active compounds read low 0.985 | S. cerevisiae deletion strains, locus YNR030W, strain Alg12, active compounds read low 1.02 | S. cerevisiae deletion strains, locus YOL006C, strain TOP1, active compounds read low 1.14 | S. cerevisiae deletion strains, locus YPL055C, strain LGE1, active compounds read low 0.923 | S. cerevisiae deletion strains, locus YPL241C, strain CIN2, active compounds read low 1.03 | S. cerevisiae deletion strains, locus YPR135W, strain CTF4, active compounds read low 1.17 | S. cerevisiae strains, strain wild type, active compounds read low 1.03
